Assay outcomes deposited in PubChem by Sanford-Burnham Center for Chemical Genomics.
MLLE-PAM2 inh: blocks PAM2 peptide binding to the PABP1 MLLE domain; P11940; GST-MLLE / FITC-PAM2 fluorescence polarization; inhibition, % at 20 µM; 0.36% of 360,000 active; in the data active = inhibition above about 35%, passing the limit was not always enough;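 note: plate controls were DMSO wells with GST-MLLE for no effect and wells lacking GST-MLLE protein for full effect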
eIF4H inh: inhibitors of RNA binding by human eIF4H; 0.94% of 290,000 active; eIF4H fluorescence polarization binding assay; Q15056; AID 2012; inhibition, % at 35 µM;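 note: calls also rest on retests at 20 µM and on dose response follow-up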
CRFR2-BP antag: CRF-BP/CRF-R2 complex antagonism | HEK293 CRF-R2/CRF-BP, CRF-induced calcium fluorescence | inhibition, % at 11.8 µM | 0.59% of 350,000 active;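 active = inhibition of the ligand-induced calcium signal above about 50% at the single tested concentration, limit read from the data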
PHOSPHO1 block: PHOSPHO1 (human) inhibition; recombinant PHOSPHO1, absorbance phosphatase assay; inhibition, % at 13.3 µM; Q8TCT1; AID 1565; 1.1% of 290,000 active; in the data active = inhibition above about 60%
Target sequence (Q8TCT1 whole entry, looked up): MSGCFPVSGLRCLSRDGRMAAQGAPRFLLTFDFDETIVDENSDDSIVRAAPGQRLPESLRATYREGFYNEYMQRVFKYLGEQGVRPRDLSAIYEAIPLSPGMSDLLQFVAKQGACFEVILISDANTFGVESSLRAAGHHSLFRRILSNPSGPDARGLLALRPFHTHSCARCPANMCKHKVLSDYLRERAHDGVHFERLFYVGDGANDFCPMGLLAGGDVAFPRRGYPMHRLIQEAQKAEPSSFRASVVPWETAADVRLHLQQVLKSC
PABP FP inh: blocks human PABP binding to poly(A) RNA | P11940 | fluorescence polarization | inhibition, % at 35 µM | 1% of 290,000 active | AID 2014;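 note: calls also rest on retests at 20 µM and on dose response follow-up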
Active calls of the source: *; u = inconclusive; x = no result given. In the library only some 2.6% were active in any assay of this set; here they are far more common. Unless noted, the rule behind the calls is not given here.

SMILES | MLLE-PAM2 inh | eIF4H inh | CRFR2-BP antag | PHOSPHO1 block | PABP FP inh
O=C(NCc1ccccn1)C1CCN(S(=O)(=O)c2cnc[nH]2)CC1 | -1 | -3 | 63* | -14 | -3
CC(C)c1ccccc1-n1c(SCC(=O)N2CCc3ccccc3C2)nc2ccccc2c1=O | 0 | 5 | 46 | -40 | 120*
C=CCn1c(SCc2ccc(C#N)cc2)nnc1-c1cccc(OC)c1 | -15 | -12 | 13 | 13 | 0
O=C(CCc1nnc(CCCCc2ccccc2)o1)NCCN1CCCCC1=O | -7 | 1 | 9 | 60* | -7
COc1ccc(CC(Cc2ccc(OC)c(OC)c2)NC=O)cc1OC | -2 | x | -13 | x | x
CC1(C(=O)NS(=O)(=O)c2ccc(Br)cc2)CCN1C(=O)c1cccc(F)c1 (stereo not drawn) | 3 | x | x | x | x
COc1ccc(C(C)(O)c2nc(-c3ccncc3)cs2)cc1 (stereo not drawn) | -6 | x | x | x | x
O=C1[C@H]2[C@@H](c3ccc(C(F)(F)F)cc3)N[C@]3(CCCN(Cc4ccco4)C3=O)[C@H]2C(=O)N1Cc1ccccc1 | -8 | x | -5 | x | x
COc1cc2ccccc2cc1C(=O)N/N=C/c1ccc2c(c1)OCO2 | -15 | -17 | 53* | 61* | -14
COCCOC(=O)c1[nH]c2c(c1C)C(=O)CC(c1ccco1)C2 (stereo not drawn) | 7 | 84* | 2 | 29 | 37
CCC(C)Cn1c(C(C)C)nc2ccccc21 (stereo not drawn) | 6 | -4 | -6 | 33 | -6
CC1(C(=O)NS(=O)(=O)c2ccc(C#N)cc2)CCN1C(=O)C1(c2ccccc2)CC1 (stereo not drawn) | -1 | x | x | x | x
Cc1ccc(C(=O)N/C(=C/c2ccco2)C(=O)OCN2C(=O)c3ccccc3C2=O)cc1 | 9 | 79* | 13 | -1 | 1
COC(=O)C(C)(C)ONC(=O)Nc1ccc([N+](=O)[O-])cc1 | 1 | 6 | -10 | 61* | -7
CCN(CC)c1cccc(OC2=NS(=O)(=O)c3ccccc32)c1 | -16 | 58* | 10 | 7 | 35
CCOc1ccc(NS(=O)(=O)c2cc(OCC(N)=O)c(C)cc2Cl)cc1 | 4 | 0 | -3 | -14 | -6
Cn1c(SCc2cc(=O)n3cc(Br)ccc3n2)nnc1C1COc2ccccc2O1 (stereo not drawn) | -98 | 41 | 0 | 73* | 5
Cc1cc([N+](=O)[O-])ccc1NCc1ccccc1[N+](=O)[O-] | -8 | 2 | 91* | -20 | 10
COc1ccc(N(C)S(=O)(=O)c2ccc3c(c2)NC(=O)CC(=O)N3)c(OC)c1 | -6 | -13 | -3 | 70* | 3
CC(=O)C1=C(C)NC(SCC(N)=O)=C(C#N)C1C (stereo not drawn) | 19 | 3 | -2 | 88* | 4
Cc1ccc(C(=O)OCn2nnc3ccccc3c2=O)cc1[N+](=O)[O-] | 3 | 21 | 79* | -2 | -2
COc1ccc(N2CCN(C(=O)CCCn3c(=S)[nH]c4cc5c(cc4c3=O)OCO5)CC2)cc1 | -29 | -10 | -4 | 41 | -1
CC(=O)Nc1ccc2c(COC(=O)CC3Sc4ccccc4NC3=O)cc(=O)oc2c1 (stereo not drawn) | -70 | u | -28 | 42 | 87*
CC(=O)OCC[n+]1c(C)n(-c2ccccc2)c2ccc(Cl)cc21 | -147 | -1 | 9 | 18 | 15
O=C1CSC(=S)N1N=Cc1ccccc1O | 20 | x | -16 | x | x
SMILES | MLLE-PAM2 inh | eIF4H inh | CRFR2-BP antag | PHOSPHO1 block | PABP FP inh
c1ccc(Cc2nnc3n2N=C(c2ccccc2)CS3)cc1 | -6 | -10 | -10 | 17 | 4
NC(CCc1ccccc1)c1csc(Nc2cnccn2)n1 (stereo not drawn) | -1 | x | x | x | x
CO/N=C/C1C(=O)NN=C1c1ccccc1 (stereo not drawn) | 5 | u | 13 | 15 | 93*
COc1ccc(CN2C[C@@H](CO)O[C@@H](n3cnc4c(NCCN(C)C)ncnc43)C2)cc1 | 1 | x | x | x | x
Cc1ccccc1-c1cc2nc(NCc3ccc(N(C)C)cc3)n(C)c(=O)c2s1 | -10 | x | x | x | x
COc1ccc(-c2ccc(CN3C(C(C)C)C(=O)N(Cc4cn(Cc5ccco5)nn4)CCS3(=O)=O)cc2)cn1 (stereo not drawn) | -4 | x | 12 | x | x
NN=C1c2ccccc2C(=O)C1C(=O)C(c1ccccc1)c1ccccc1 (stereo not drawn) | -85 | x | -38 | x | x
Cc1onc(-c2ccccc2)c1C(=O)NC(=S)NNC(=O)c1ccncc1 | 42* | 12 | -34 | 5 | -12
COc1ccc(N=C2SC(CC(=O)Nc3ccccc3)C(=O)N2CC2CCCO2)cc1 (stereo not drawn) | 2 | -5 | -8 | 21 | -2
CCCc1c(C(=O)N/N=C/c2ccc3c(c2)OCO3)nnn1-c1nonc1N | 13 | x | -24 | x | x
CCOc1ccc(N/C(SCc2cccc([N+](=O)[O-])c2)=C(/C#N)C(N)=O)cc1 | 6 | -13 | -4 | -22 | 8
CCOC(=O)CC(NS(=O)(=O)c1ccc2[nH]cc(C(=O)O)c(=O)c2c1)c1ccc(OCC)c(OC)c1 (stereo not drawn) | -4 | 79* | 1 | 19 | 41*
COCCCn1c(SCC(=O)Nc2ccccc2F)nnc1-c1ccoc1C | 5 | -12 | 103* | 19 | -5
Cc1ccccc1-n1c(=O)c2ccccc2n(CC(=O)NCc2ccco2)c1=O | -5 | 8 | -3 | 18 | -11
Oc1ccc(Br)cc1C=Nc1ccc2c3c(cccc13)CC2 | 12 | 100* | -38 | -20 | 3.5*
COc1ccc(S(=O)(=O)Nc2cc(Sc3ncn[nH]3)c(O)c3ccccc23)cc1 | x | -5 | x | 98* | 13
C[C@H](NS(=O)(=O)c1ccc2c(c1)OCCCO2)C(=O)N1CCN(c2ccc(F)cc2)CC1 | 41* | x | 1 | x | x
C[C@H](CO)N1C[C@H](C)[C@@H](CN(C)C(=O)Nc2ccc3c(c2)OCO3)Oc2ccc(NS(=O)(=O)c3cn(C)cn3)cc2C1=O | -11 | x | 1 | x | x
CCOc1ccccc1CN1CCN(Cc2cn(C)nc2-c2ccccc2)CC1CCO (stereo not drawn) | -8 | -7 | -4 | 60* | 3
CCOc1ccccc1-c1nc(-c2ccc(NC(=O)Cc3ccccc3OC)cc2)no1 | -13 | 54* | -16 | 28 | 8.4*
Cc1cc(NC(=O)Nc2cccc(Cl)c2)n(-c2ccccn2)n1 | 5 | -3 | -9 | 4 | 1
CC(C)OCCCn1c(-c2ccco2)nc2nc3ccccc3nc21 | -18 | u | -27 | 7 | -18
O=C(COc1ccccc1)Nc1nc(-c2ccncc2)cs1 | 35* | -10 | -8 | -32 | 33
C=CCNC(=O)COc1cc(C)ccc1C | 4 | -4 | 31 | -6 | 8
C=CCn1c(COc2ccccc2)nnc1SCC(=O)N/N=C/c1cc(Cl)ccc1O | -7 | -3 | 60* | -50 | 15
CCOC(=O)c1c(NC(=O)COC(=O)c2ccc([N+](=O)[O-])cc2)sc(C(=O)N(C)C)c1C | 13 | x | 0 | x | x
COc1ccc(NC(=O)c2nc3nc(C)cc(C(F)F)n3n2)cc1OC | -6 | -4 | 8 | 22 | 8
Cn1c(SCC(=O)N2CCOCC2)nnc1-c1ccncc1 | -11 | -9 | 3 | 19 | 9
Cc1cc(=S)[nH]c2ccccc12 | 18 | -7 | 9 | 100* | -8
